From ChEMBL document CHEMBL3988442, “University of Dundee, Small-Polar-MMV Screening Library” (2021)
Among all 48,000 compounds or so, about 13,000 (27%) showed an effect of 50% or more. This is one part of the list.

What follows are compounds tested on Wolbachia pipientis (assay: Anti-Wolbachia Cell-Based Screen). Conditions: 5 µM.
Type: functional
Parameters: scale not given: in the data most compounds retested in dose-response had high values
`CCC1CCCN(S(=O)(=O)c2cnn(C)c2)C1` (stereo not given) was tested, and the “Percent Effect” value was 12.29%.
`CC(C)N(CC(N)=O)CC(=O)N(C1=CCCCC1)C1CC1` was tested, and the “Percent Effect” value was -0.3485%.
`CC(=O)N[C@@H]1CN(Cc2nccn2C)C[C@H]1c1ccc(C)cc1` was tested, and the “Percent Effect” value was -2.996%.
`CN(C)CC(=O)N1CCC2(CC1)COc1ccccc1S(=O)(=O)N(C)C2` was tested, and the “Percent Effect” value was 75.94%.
`CCN(CC(=O)NC)C(=O)c1cc(-c2cccc(Cl)c2)no1` was tested, and the “Percent Effect” value was -2.874%.
`CN(Cc1ccc(F)cc1)C(=O)CN1CCOC(Cn2cccn2)C1` (stereo not given) was tested, and the “Percent Effect” value was 121.8%.
`Cc1nc2c(c(C)c1CC(=O)NCc1cccc(C#N)c1)c(=O)[nH]n2C` was tested, and the “Percent Effect” value was 1.091%.
With `CCC(C)(O)CNC(=O)Nc1ccc(C)cc1Br` (stereo not given) the “Percent Effect” value was -22.84%.
`Cl.c1nc(CCC2CCCCN2)cc(N2CCCC2)n1` (stereo not given) was tested, and the “Percent Effect” value was 95.63%.
`Cc1cccc2[nH]c(-c3cn(C4CCNCC4)nn3)nc12` was tested, and the “Percent Effect” value was -0.8234%.
For `COc1ccc(Br)c(C(=O)NCCNc2ccc(C(F)(F)F)cn2)c1`, the “Percent Effect” value was 2.511%.
With `COc1ccc(Cl)cc1C(=O)N(C)Cc1cc(C)on1` the “Percent Effect” value was -1.731%.
In the case of `Cc1nc(CSc2ccc(C(F)(F)F)cn2)no1`, the “Percent Effect” value was -11.09%.
With `Cc1ccc(S(=O)(=O)NC(=O)CCOCC(C)C)s1` the “Percent Effect” value was 14.43%.
In the case of `CCc1nccn1C1CCCN(C(=O)c2ccnc(N(C)C)c2)C1` (stereo not given), the “Percent Effect” value was 1.194%.
In the case of `Cc1ccc(C(=O)NCCCNS(C)(=O)=O)c(=O)[nH]1`, the “Percent Effect” value was 10.14%.
`CCc1n[nH]c(C(=O)NCCn2ccc(C)n2)c1C` was tested, and the “Percent Effect” value was 161.5%.
In the case of `Cc1csc(CN2CC[C@H]3O[C@H](C(=O)Nc4cccnc4)CC[C@H]32)n1.O=C(O)C(F)(F)F.O=C(O)C(F)(F)F`, the “Percent Effect” value was 273.2%.
In the case of `COC(=O)c1sc(NCc2ccc(N3CCC(O)CC3)c(F)c2)nc1Cl`, the “Percent Effect” value was -2.093%.
In the case of `CCCc1noc(CNc2ccc(C(=O)N3CCCC3)cc2C)n1`, the “Percent Effect” value was 101%.
In the case of `O=C(O)C(F)(F)F.O=C(c1cccc(O)c1)N1CCC2(CCN2c2ncccn2)C1` (stereo not given), the “Percent Effect” value was 103.8%.
For `Cc1cccc(CNC(=O)c2cccnc2N)c1`, the “Percent Effect” value was 165.4%.
With `Cc1nccc(-c2ccccc2)c1C(=O)N1CCC2(CC(=O)NC2=O)C1` (stereo not given) the “Percent Effect” value was -6.27%.
With `CCC(C)Oc1ccc(CNCCNC(C)=O)cc1OC` (stereo not given) the “Percent Effect” value was 123.2%.
`C[C@H](NS(C)(=O)=O)C(=O)NCc1cc(-c2ccco2)n[nH]1` was tested, and the “Percent Effect” value was 75.56%.
`Cc1oc(-c2ccco2)nc1CC(=O)N1CCC(CCO)C1` (stereo not given) was tested, and the “Percent Effect” value was 7.972%.
With `NC(=O)c1nc2c(s1)CCN(Cc1ccccc1)CC2.O=C(O)C(F)(F)F` the “Percent Effect” value was -10.1%.
In the case of `N#Cc1cc(C#N)c(SCCC(=O)Nc2ccc(F)cc2)nc1N`, the “Percent Effect” value was -13.62%.
In the case of `Cn1cc(N2C[C@@H]3CN(CC4CCOCC4)C[C@@H]3C2=O)cn1.O=C(O)C(F)(F)F`, the “Percent Effect” value was -5.316%.
For `CCNc1ccnc(N2Cc3cnn(Cc4ccc(F)cc4)c3C2)n1`, the “Percent Effect” value was -10.41%.
With `COc1ccccc1C(=O)N1CCCC1c1nncn1CC(C)C` (stereo not given) the “Percent Effect” value was 2.233%.
With `O=C(CC1CCN(c2ncnc3cccc(F)c23)CC1)N1CCCC1` the “Percent Effect” value was 7.525%.
For `COCc1nc2c(o1)CN(C(=O)NCc1ccccc1)C2`, the “Percent Effect” value was 27.3%.
For `Cl.O=C(CCc1cccc(C2CCNCC2)n1)N1CCCCC1`, the “Percent Effect” value was 116.4%.
In the case of `O=C(O)C(F)(F)F.O=C1CO[C@@H]2CN(CC3CCOC3)C[C@H]2N1Cc1cccc(F)c1` (stereo not given in full), the “Percent Effect” value was 18.32%.
With `CCn1cc(S(=O)(=O)N2CCCC3(CC=CNC3=O)C2)c(C)n1` (stereo not given) the “Percent Effect” value was 118.1%.
In the case of `CCn1ccnc1CN1CCN(CC(=O)NC(C)(C#N)C2CC2)CC1` (stereo not given), the “Percent Effect” value was -16.24%.
`CCc1nc(CN(C)C2CCN(CCNS(=O)(=O)CC)C2)no1` (stereo not given) was tested, and the “Percent Effect” value was 8.032%.
In the case of `COCCNC(=O)[C@H]1C[C@@H]2CCN(c3nncs3)C[C@H]2O1.O=C(O)C(F)(F)F`, the “Percent Effect” value was -6.597%.
For `COC1COC2(CCN(C(=O)c3cocn3)CC2)C1` (stereo not given), the “Percent Effect” value was -7.314%.
With `Cc1ccc(CN(C)C(=O)CNC(C)(C)c2noc(C(C)(C)C)n2)o1` the “Percent Effect” value was 94%.
In the case of `O=C1NCCN2CCN(C(=O)Nc3ccc(-c4ccccc4)cc3)CC12` (stereo not given), the “Percent Effect” value was -8.363%.
In the case of `Cl.OC[C@H]1CC[C@]2(CC1)CN(Cc1ccccc1F)Cc1ccccc1O2`, the “Percent Effect” value was -7.813%.
For `Cc1csc(CN(C)C(=O)c2cccc(CCC(C)(C)O)c2)n1`, the “Percent Effect” value was -10.56%.
In the case of `CC(C)(C)n1ncc2c1NC(=O)CC2c1ccccc1` (stereo not given), the “Percent Effect” value was 1.075%.
For `CC(C)COC[C@H]1CC[C@H]2[C@H](CCN2C(=O)c2ccncc2F)O1.O=C(O)C(F)(F)F`, the “Percent Effect” value was 108.1%.
With `Cc1cccc(S(=O)(=O)NC(=O)c2ccc3c(c2)nnn3C)c1` the “Percent Effect” value was -16.64%.
`Cc1nc(COc2ccc(OC(C)C(N)=O)cc2)oc1C` (stereo not given) was tested, and the “Percent Effect” value was 1.86%.
`COc1ccccc1CC1CCCN(CCC#N)C1` (stereo not given) was tested, and the “Percent Effect” value was -6.976%.
With `Cc1cccc(C(=O)NCc2ccccc2)n1` the “Percent Effect” value was 112.9%.
With `Fc1cc(CN2CCOC3(CCOCC3)C2)ccc1Cl` the “Percent Effect” value was 8.168%.
With `Cc1nc(CCNC(=O)C2CCN(C(C)C)CC2)sc1Cl` the “Percent Effect” value was 3.943%.
In the case of `O=C(N1CCOCC1)N1CCOC[C@H](Oc2ccc(C(F)(F)F)cc2)C1`, the “Percent Effect” value was -17.33%.
In the case of `Cn1cc(CN2CCO[C@@H]3CN(C4CCCC4)C[C@@H]3C2)cn1.O=C(O)C(F)(F)F.O=C(O)C(F)(F)F`, the “Percent Effect” value was -1.397%.
In the case of `COCC(C)NC(=O)c1nnn(-c2ccc(OC)cc2)n1` (stereo not given), the “Percent Effect” value was 5.009%.
For `CC(C)c1ccc(CS(=O)(=O)CC(=O)NCc2ccccc2F)cc1`, the “Percent Effect” value was -59.22%.
`CC(=O)Nc1ccc(CN2CCc3[nH]cnc3C2c2nccn2C)cc1` (stereo not given) was tested, and the “Percent Effect” value was 16.2%.
In the case of `Cc1noc(C2CCN(C(=O)CN(C)c3ccc(Cl)cn3)CC2)n1`, the “Percent Effect” value was -9.214%.
For `CC(=O)N1CCN(Cc2ccc(F)c(C(F)(F)F)c2)CC(O)C1` (stereo not given), the “Percent Effect” value was -17.39%.
For `CCNc1nc2c(s1)C(=O)CN(C(=O)NCc1ccccc1)C2`, the “Percent Effect” value was 105.7%.
For `COCCN1CCN(C(=O)c2ccc(COC)o2)[C@H]2CS(=O)(=O)C[C@H]21`, the “Percent Effect” value was 7.213%.
For `Cc1cc(NC(=O)N2CCOC(C(N)=O)C2)ccc1Br` (stereo not given), the “Percent Effect” value was 158.4%.
In the case of `CCn1cnnc1CNC(=O)c1cc(Cl)ccc1OC`, the “Percent Effect” value was 2.71%.
With `CCn1nnc2cc(C(=O)N3CCCC3Cn3cc(C)cn3)ccc21` (stereo not given) the “Percent Effect” value was -10.21%.
In the case of `CC(C)Cc1nc(CN(C)CCOc2ccc(F)cc2)no1`, the “Percent Effect” value was 5.016%.
